Results on nine compounds are retold here after PubChem BioAssay (NCI).

Test systems include SK-MEL-2 melanoma; EKVX NSCLC; SN12C renal; UO-31 renal; TK-10 renal; CAKI-1 renal; A498 renal; CCRF-CEM leukemia; MOLT-4 leukemia; SR leukemia; RPMI-8226 leukemia; OVCAR-8 ovarian; OVCAR-5 ovarian; SK-OV-3 ovarian; IGROV1 ovarian; OVCAR-3 ovarian; HS 578T breast; NCI/ADR-RES ovarian; OVCAR-4 ovarian; ACHN renal.
What all share (assay): NCI-60 one-dose screen, 48 h (100 = growth as untreated, 0 = no growth, -100 = all killed)
Holding throughout (settings): 10 µM unless noted

About 83,000 compounds went through this panel and 20% of them were active in at least one assay; those are over-represented in the sample as a whole.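 The test compound was applied at a single concentration to cells in 96-well plates for 48 hours, and percent growth was recorded.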 A number with no mark means an inactive call. Active and inactive are the calls of the source. How the source made its calls: active means growth percent below 10; inactive means the rest.

On to `CCN(CC)CCCC(C)NC(=S)N/N=C(\C)c1ccccn1` (configuration not stated), for which the growth was 83.6% in the assay with SK-MEL-2 melanoma; 47.7% in the assay with EKVX NSCLC; 35.9% with SN12C renal; 14.8% in the assay with UO-31 renal; 48.4% with TK-10 renal; 20.1% in the assay on CAKI-1 renal. In addition, the growth with A498 renal is 72.1%; in the assay with CCRF-CEM leukemia, 29.8%; in the assay on MOLT-4 leukemia it was 9.05% (active); in the assay with SR leukemia, 17.7%; in the assay with RPMI-8226 leukemia it was 58.9%; in the assay with OVCAR-8 ovarian, 36.1%. Moreover, the growth in the assay with OVCAR-5 ovarian is 55.1%; in the assay on SK-OV-3 ovarian, 52.3%; with IGROV1 ovarian, 32.3%; in the assay on OVCAR-3 ovarian it was 51%; in the assay with HS 578T breast it was 92.6%; in the assay with NCI/ADR-RES ovarian it was 93.7%.

As to `OCc1cccnc1`, the growth in the assay with SK-MEL-2 melanoma was 94%; in the assay with EKVX NSCLC it was 107%; with SN12C renal, 99.2%; with UO-31 renal, 81.7%; in the assay with TK-10 renal, 102%; with CAKI-1 renal, 35.5%. Also, the growth in the assay with A498 renal was 78.4%; with CCRF-CEM leukemia, 92.1%; in the assay with MOLT-4 leukemia, 109%; in the assay with SR leukemia, 95.1%; with RPMI-8226 leukemia, 102%; in the assay on OVCAR-8 ovarian, 95.2%. Also, the growth is 99.6% with OVCAR-5 ovarian; 115% in the assay on OVCAR-4 ovarian; 107% in the assay with SK-OV-3 ovarian; 114% in the assay with OVCAR-3 ovarian; 97.2% with HS 578T breast; 115% with NCI/ADR-RES ovarian.

Regarding `COc1ccc(C)cc1NC(=O)SC(C)C`, the growth is 102% [100 µM] with SK-MEL-2 melanoma; 96.6% [100 µM] with SN12C renal; 82.9% [100 µM] in the assay with UO-31 renal; 128% [100 µM] in the assay on TK-10 renal; 100% [100 µM] in the assay on ACHN renal; 95.5% [100 µM] in the assay with CAKI-1 renal. Further, the growth is 92.3% [100 µM] in the assay with A498 renal; 106% [100 µM] in the assay on CCRF-CEM leukemia; 106% [100 µM] with MOLT-4 leukemia; 95.3% [100 µM] in the assay on SR leukemia; 99% [100 µM] with RPMI-8226 leukemia; 105% [100 µM] with OVCAR-8 ovarian. The growth is 102% [100 µM] with OVCAR-5 ovarian; 96.7% [100 µM] with OVCAR-4 ovarian; 111% [100 µM] with SK-OV-3 ovarian; 102% [100 µM] in the assay with IGROV1 ovarian; 116% [100 µM] in the assay with OVCAR-3 ovarian; 102% [100 µM] with HS 578T breast. In the assay with NCI/ADR-RES ovarian, the growth is 103% [100 µM].

Turning to `Cc1ccc(N)c(S(=O)(=O)O)c1`, the growth in the assay on SK-MEL-2 melanoma was 84.3%; in the assay with EKVX NSCLC, 110%; in the assay with UO-31 renal, 92.1%; with TK-10 renal, 128%; in the assay with ACHN renal, 102%; with CAKI-1 renal it was 90.8%. Besides, the growth with A498 renal is 118%; in the assay on MOLT-4 leukemia, 83.6%; in the assay on SR leukemia it was 79%; in the assay on RPMI-8226 leukemia it was 90.2%; in the assay with OVCAR-8 ovarian, 103%; with OVCAR-5 ovarian, 89%. In addition, the growth is 83.7% with OVCAR-4 ovarian; 103% in the assay with SK-OV-3 ovarian; 206% in the assay on IGROV1 ovarian; 106% with OVCAR-3 ovarian; 113% in the assay with HS 578T breast; 94.5% with NCI/ADR-RES ovarian.

As to `CC(C)(C)CC1(C)NC(=O)NC1=O` (configuration not stated), the growth in the assay with SK-MEL-2 melanoma was 166%; in the assay with EKVX NSCLC, 108%; with UO-31 renal it was 100%; with TK-10 renal it was 125%; in the assay with ACHN renal it was 109%; in the assay with CAKI-1 renal it was 102%. The growth was 120% with A498 renal; -59.7% (active) in the assay on CCRF-CEM leukemia; 93.2% in the assay on MOLT-4 leukemia; 134% with SR leukemia; 73.3% in the assay on RPMI-8226 leukemia; 109% with OVCAR-8 ovarian. Also, the growth was 89.1% in the assay on OVCAR-5 ovarian; 106% with OVCAR-4 ovarian; 115% with SK-OV-3 ovarian; 125% with IGROV1 ovarian; 120% in the assay on OVCAR-3 ovarian; 105% in the assay on HS 578T breast. Also, the growth with NCI/ADR-RES ovarian was 99.7%.

For `CCOC(=O)c1ccc(NC(C)=O)o1`, the growth in the assay on SK-MEL-2 melanoma is 99.6%; in the assay on EKVX NSCLC it was 111%; with UO-31 renal, 87.4%; in the assay with TK-10 renal it was 100%; in the assay with ACHN renal, 108%; in the assay on CAKI-1 renal, 103%. The growth in the assay with A498 renal was 63%; in the assay on CCRF-CEM leukemia, 98.8%; in the assay on MOLT-4 leukemia it was 79.1%; in the assay on SR leukemia, 79.3%; in the assay on RPMI-8226 leukemia, 103%; in the assay on OVCAR-8 ovarian it was 91.3%. Also, the growth was 107% in the assay on OVCAR-4 ovarian; 92.1% in the assay on SK-OV-3 ovarian; 108% in the assay with IGROV1 ovarian; 113% in the assay on OVCAR-3 ovarian; 89.6% with HS 578T breast; 97.5% with NCI/ADR-RES ovarian.

Take `ClCC(Cl)C1CCC(Cl)C(Cl)C1` (configuration not stated): the growth in the assay on SK-MEL-2 melanoma was 110%; with SN12C renal, 104%; in the assay on UO-31 renal it was 86.3%; in the assay with TK-10 renal it was 100%; in the assay on ACHN renal, 99.3%; in the assay on CAKI-1 renal it was 97.2%. The growth was 85.5% with A498 renal; 97.5% in the assay on CCRF-CEM leukemia; 105% in the assay on MOLT-4 leukemia; 99.5% in the assay on SR leukemia; 100% with RPMI-8226 leukemia; 95.6% in the assay on OVCAR-8 ovarian. The growth in the assay on OVCAR-5 ovarian is 105%; with OVCAR-4 ovarian, 104%; in the assay with SK-OV-3 ovarian, 100%; with IGROV1 ovarian, 117%; in the assay on OVCAR-3 ovarian it was 114%; in the assay on HS 578T breast it was 103%. For the same compound, the growth with NCI/ADR-RES ovarian is 104%.

For `CCCCOC(=O)c1ccccc1O`, the growth with SK-MEL-2 melanoma was 161%; with EKVX NSCLC, 106%; in the assay on UO-31 renal, 99.2%; with TK-10 renal, 115%; in the assay on ACHN renal it was 104%; with CAKI-1 renal it was 107%. In addition, the growth in the assay on A498 renal was 129%; with CCRF-CEM leukemia it was -71.6% (active); in the assay with MOLT-4 leukemia, 117%; in the assay with SR leukemia, 154%; with RPMI-8226 leukemia, 16.5%; with OVCAR-8 ovarian it was 107%. In addition, the growth is 101% in the assay on OVCAR-5 ovarian; 105% in the assay with OVCAR-4 ovarian; 110% with SK-OV-3 ovarian; 118% with IGROV1 ovarian; 124% in the assay on OVCAR-3 ovarian; 103% in the assay with HS 578T breast. In addition, the growth in the assay on NCI/ADR-RES ovarian was 110%.

Regarding `CCCC1OC(c2ccco2)OCC1CC` (configuration not stated), the growth was 97.7% with SK-MEL-2 melanoma; 96.4% in the assay with EKVX NSCLC; 77.6% with UO-31 renal; 97.1% in the assay on TK-10 renal; 105% in the assay on ACHN renal; 88.2% in the assay with CAKI-1 renal. For the same compound, the growth with A498 renal is 94.6%; in the assay on CCRF-CEM leukemia it was 93%; in the assay on MOLT-4 leukemia, 89.3%; in the assay with SR leukemia it was 106%; in the assay with RPMI-8226 leukemia it was 94.8%; in the assay with OVCAR-8 ovarian it was 101%. In addition, the growth in the assay with OVCAR-5 ovarian is 100%; in the assay on OVCAR-4 ovarian it was 115%; with SK-OV-3 ovarian, 113%; with IGROV1 ovarian it was 95.1%; with OVCAR-3 ovarian, 109%; in the assay on HS 578T breast, 118%. Besides, in the assay with NCI/ADR-RES ovarian, the growth is 107%.
